Data reported in PubChem BioAssay.

The molecules below were run on Sam68 (KHDRBS1) (assay: Sam68 small-molecule binders, primary screen, biochemical, small-molecule microarray, 635 nm fluorescence (AID 1125;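 note: score merges 667 nm channel intensity with signal to noise over triplicate slides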)). Conditions: small-molecule microarray binding, higher = more signal.

| SMILES | composite z-score |
| --- | --- |
| COCC#Cc1ccc([C@@H]2N[C@H](C(=O)O)CC[C@H]2C)cc1 | -0.377 |
| C#CCCCON=C1[C@H]2CCn3c(=O)n([C@@H](CC)c4ccccc4)c(=O)n3[C@H]2[C@H](O)[C@@H]2O[C@H]12 | 0.113 |
| O=C1CCCC=C1C(O)C1CCCCC1 (stereo unspecified) | -0.429 |
| C[C@@H](c1ccccc1)N1C(=O)[C@H]2[C@H]3[C@H](O)[C@H](O)CC(=NOC[C@@H](O)COCc4ccco4)[C@H]3CC[C@H]2C1=O | -0.382 |
| CCOC(=O)[C@H](CC(C)C)NC(=O)CCC1CC(OC(=O)NCCc2ccc(F)cc2)CC2(CCCC(COC(=O)NCc3cccc4ccccc34)O2)O1 (stereo partly specified) | 0.695 |
| COC(=O)[C@H](C)NC(=O)CCC1CC(OC(=O)NCCc2ccc(F)cc2)CC2(CCCC(COC(=O)NCCc3ccccc3OC)O2)O1 (stereo partly specified) | 1.29 |
| CCOC(=O)CCN1C(=O)[C@H]2[C@H]3[C@H](O)[C@H](O)CC(=NOCC(C)C)[C@@H]3CC[C@H]2C1=O | -0.0659 |
| CC[C@@H](c1ccccc1)n1c(=O)n2n(c1=O)[C@H]1[C@H](O)[C@@H]3O[C@@H]3C(=NOCc3ccccc3)[C@H]1CC2 | 0.0843 |
| COc1ccc(O[C@H]2C=C[C@@H](c3ccccc3)O[C@@H]2CON=C(C)CCN2CCCc3nc(C)c(C)cc32)cc1 | 1.05 |
| COC(OC)[C@@H](C)[C@H](OC)[C@@H](C)[C@H](OC)c1ccccc1 | -1.16 |
| CC(CCN1CCc2nc(-c3ccccc3)c(-c3ccccc3)cc2C1)=NO[C@@H](C)c1cc(-c2c(C)cc(C)cc2C)no1 | -0.0575 |
| CO[C@H]1COC(=O)CCC[C@H](C)[C@H](OC)COC(=O)CC=C[C@@H]1C | -0.219 |
| COC(=O)[C@H](CCSC)NC(=O)CC=C[C@@H](C)CO | 1.29 |
| C[C@H]1CC[C@@H](C(=O)O)N[C@@H]1c1cccc(N2CCCC2=O)c1 | 0.0706 |
| C#CCCCON=C1C[C@@H](O)[C@@H](O)[C@@H]2[C@@H]3C(=O)N([C@@H](C)c4ccccc4)C(=O)[C@@H]3CC[C@@H]12 | -0.105 |
| COC(=O)[C@H](C)NC(=O)CCC1CC(OC(=O)NCc2ccc3c(c2)OCO3)CC2(CCCC(COC(=O)NCc3ccccc3)O2)O1 (stereo partly specified) | 1.26 |
| CCOC(=O)CCN1C(=O)[C@H]2[C@H]3[C@H](O)[C@H](O)CC(=NNC(=O)OCC)[C@H]3CC[C@H]2C1=O | 0.398 |
| CC(C)(C)N1C(=O)[C@H]2[C@@H]3C(=CC[C@H]2C1=O)C(=O)[C@H]1O[C@H]1[C@H]3O | -0.657 |

| SMILES | composite z-score |
| --- | --- |
| O=C1[C@H]2[C@H]3[C@H](O)[C@H](O)CC(=NO[C@@H]4O[C@H](CO)[C@@H](O)[C@H](O)[C@H]4O)[C@@H]3CC[C@H]2C(=O)N1C1CCCCC1 | 0.317 |
| COc1ccc(COC(=O)NN=C2C[C@@H](O)[C@@H](O)[C@@H]3[C@@H]4C(=O)N([C@@H](C)c5ccccc5)C(=O)[C@@H]4CC[C@@H]23)cc1 | -0.196 |
| COc1ccc(COC(=O)NN=C2C[C@@H](O)[C@@H](O)[C@@H]3[C@@H]4C(=O)N(Cc5ccccc5)C(=O)[C@@H]4CC[C@@H]23)cc1 | 0.389 |
| CC(C)[C@@H](OCc1ccccc1)[C@H](C)C=NO[C@@H](C)c1cn([C@H](CO)Cc2ccccc2)nn1 | 0.706 |
| CCOC(=O)[C@H](Cc1ccccc1)NC(=O)CCC1CC(OC(=O)NCc2ccc3c(c2)OCO3)CC2(CCCC(COC(=O)NCCOc3ccccc3)O2)O1 (stereo partly specified) | 1.29 |
| COC(=O)[C@H](C)NC(=O)CCC1CC(OC(=O)NCc2ccc3c(c2)OCO3)CC2(CCCC(COC(=O)NCCCN3CCCC3=O)O2)O1 (stereo partly specified) | 1.26 |
| O=C(NN=C1C[C@@H](O)[C@@H](O)[C@@H]2[C@@H]3C(=O)N(Cc4ccc5c(c4)OCO5)C(=O)[C@@H]3CC[C@@H]12)OCc1ccccc1 | -0.449 |
| CCN1C(=O)[C@H]2[C@H]3[C@H](O)[C@H](O)CC(=NOCC[C@@H]4C=C[C@H](OC(C)=O)[C@@H](COC(C)=O)O4)[C@@H]3CC[C@H]2C1=O | 0.214 |
| COC(=O)[C@H](C)NC(=O)CCC1CC(OC(=O)NCc2ccc3c(c2)OCO3)CC2(CCCC(COC(=O)NCCC(C)C)O2)O1 (stereo partly specified) | 1.31 |
| CO[C@H]1COC(=O)CC=C[C@H](C)[C@H](OC)COC(=O)[C@@H](C)NC(=O)CC=C[C@@H]1C | -0.445 |
| O=C1C=C[C@@H](O)[C@@H]2[C@@H]3C(=O)N(Cc4ccccc4)C(=O)[C@@H]3CC[C@@H]12 | 0.0888 |
| CCOC(=O)[C@H](Cc1ccccc1)NC(=O)CCC1CC(OC(=O)NCc2ccc3c(c2)OCO3)CC2(CCCC(COC(=O)NCCc3ccc(Cl)cc3)O2)O1 (stereo partly specified) | 1.3 |
| COc1ccc(-c2cnnc(CCCn3ccnc3-c3ccccc3)n2)cc1 | 0.943 |
| CCOC(=O)NN=C1C[C@@H](O)[C@@H](O)[C@@H]2[C@@H]3C(=O)N(c4ccc(F)cc4F)C(=O)[C@@H]3CC[C@H]12 | 0.108 |
| C#CCCCON=C1C[C@@H](O)[C@@H](O)[C@@H]2[C@@H]3C(=O)N(CC)C(=O)[C@@H]3CC[C@H]12 | 0.866 |
| C[C@H]1CC[C@@H](C(=O)O)N[C@@H]1c1ccc(C#Cc2ccccc2)cc1 | 1.22 |
| COC(=O)[C@H](C)NC(=O)CCC1CC(OC(=O)NCc2cccc3ccccc23)CC2(CCCC(COC(=O)NCc3ccccc3)O2)O1 (stereo partly specified) | 1.26 |
| CC(=O)OC[C@H]1O[C@H](CC=NOC[C@@H](O)[C@H]2O[C@@H]3OC(C)(C)O[C@@H]3[C@H]2O)C=C[C@@H]1OC(C)=O | 0.883 |
